Compounds without any hit were thinned out: in the full panel of roughly 83,000, 20% have a hit.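 96-well plates, one dose, 48 hours. Percent growth reported; active if below 10.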 Unmarked numbers belong to inactive results. Calls of active or inactive are those of the source.

Assay in all cases: NCI-60 one-dose screen, 48 h (100 = growth as untreated, 0 = no growth, -100 = all killed)
Conditions in all cases: 10 µM unless noted

The subject of assay [1] is DU-145 prostate.
In assay [2] the test system is K-562 leukemia.
For assay [3], the system named is MALME-3M melanoma.
Assay [4] concerns MDA-MB-231 breast.
Assay [5] has as its system RXF 393 renal.
Assay [6] relates to SF-268 CNS.
The subject of assay [7] is SF-295 CNS.
Assay [8] has as its system SF-539 CNS.
Assay [9] has as its system UACC-257 melanoma.
The subject of assay [10] is M14 melanoma.

Take `C=C(C)[C@@H]1CC[C@]2(c3nnc(-c4ccncc4)o3)CC[C@]3(C)[C@H](CC[C@@H]4[C@@]5(C)CCC(=O)NC(C)(C)[C@@H]5CC[C@]43C)[C@@H]12`: the growth in assay [1] was 108%; in assay [2] it was 80.5%; in assay [3] it was 101%; in assay [4], 89.8%; in assay [5], 97.9%; in assay [6] it was 89.5%. Also, the growth is 99.4% in [7], 96.9% in assay [8], 97.9% in [9] and 99% in assay [10].

For `Cc1cc(N=O)cc(C(C)(C)C)c1O`, the growth is 103% in assay [1]; 98.2% in [2]; 88.4% in assay [3]; 95.1% in assay [4]; 105% in assay [5]; 100% in assay [6]. Moreover, the growth in assay [7] is 99%; in assay [8], 103%; in [9], 75.1%; in assay [10], 92.2%.

In the case of `NCCn1cc(-c2nc(-c3c[nH]c4ncccc34)cs2)c2ccccc21`, the growth is 99.5% in assay [1]; 82.9% in [2]; 73.8% in assay [3]; 66.2% in [4]; 84.9% in assay [5]; 84.7% in assay [6]. The growth in [7] is 105%; in [8], 90.2%; in [9] it was 92.8%; in [10] it was 96.9%.

`N=C(N)c1ccc(-c2ccc(-c3cc(F)cc(F)c3)o2)nc1`: the growth was 104% in assay [1]; 15.9% in assay [2]; 97.3% in [3]; 78.3% in assay [4]; 75.2% in assay [5]; 90.8% in assay [6]. In addition, the growth in assay [7] was 95.9%; in assay [8], 88.4%; in [9], 115%; in assay [10] it was 94.7%.

For the compound `CCN1CCN(C(=O)[C@@]2(C)CC[C@]3(C)CC[C@]4(C)C(=CC(=O)[C@@H]5[C@@]6(C)CC[C@H](OC7C[C@@H](O)[C@@H](O)C(C)O7)C(C)(C)[C@@H]6CC[C@]54C)[C@@H]3C2)CC1` (stereo not given in full), the growth in [1] was 2.94% (active); in assay [2] it was 8.78% (active); in [3] it was 2.56% (active); in assay [4], 6.15% (active); in [5], 60.4%; in assay [6], 24.2%. For the same compound, the growth was -78% (active) in [7], -59.2% (active) in assay [8], 14.8% in assay [9] and -55.2% (active) in assay [10].

Turning to `COc1cnc2c(c1)C(=O)c1c-2n(CCCNC(C)C)c(=O)c2cc([N+](=O)[O-])ccc12`, the growth was -58.4% (active) in assay [1]; -14.4% (active) in [2]; -58.2% (active) in assay [3]; -60.5% (active) in assay [4]; -80.7% (active) in [5]; -61.2% (active) in assay [6]. In addition, the growth was -76.2% (active) in assay [7], -63% (active) in assay [8], -67% (active) in assay [9] and -76.8% (active) in assay [10].

Regarding `Cc1cc(N2CCN(C)CC2)nc(N(CCNc2ccnc3cc(Cl)ccc23)Cc2ccco2)n1`, the growth in assay [1] is 56.8%; in [2] it was 1.61% (active); in assay [3] it was -57.7% (active); in [4] it was 9.87% (active); in assay [5], 40.4%; in assay [6], 52.8%. Moreover, the growth in [7] was -15.3% (active); in assay [8], -68.3% (active); in assay [9] it was 5.22% (active); in [10], -87.5% (active).

Take `C#Cc1cccc(NC(=O)C2CCCN(C(=O)CCl)C2)c1` (stereo not given): the growth is 102% [8.25 µM] in assay [1]; 20.2% [8.25 µM] in [2]; 3.83% [8.25 µM] (active) in assay [3]; 81.5% [8.25 µM] in assay [4]; 67% [8.25 µM] in assay [5]; 78.3% [8.25 µM] in [6]. Besides, the growth in assay [7] is 85.4% [8.25 µM]; in assay [8], 79.9% [8.25 µM]; in assay [9], 79.7% [8.25 µM]; in assay [10] it was 20.6% [8.25 µM].

For the compound `C[C@H]1[C@@H]2[C@H]3CC[C@@H]4[C@@]5(C)Cc6c([nH]c7ccccc67)C(C)(C)[C@@H]5CC[C@@]4(C)[C@]3(C)CC[C@]23CO[C@]1(C)[C@@H](C(=O)/C=C/c1ccccn1)C3`, the growth in [1] was 102%; in assay [2] it was 72.5%; in assay [3] it was 106%; in [4], 85%; in [5], 89.3%; in assay [6], 88.8%. Moreover, the growth was 99.4% in assay [7], 84.9% in [8], 103% in assay [9] and 93.6% in [10].

Regarding `CC(C)C[C@@H](NC(=O)[C@@H](Cc1ccccc1)NC(=O)c1cnccn1)B1O[C@H]2[C@H](O)[C@@H](C(=O)NCCCC[C@@H]3NC(=O)[C@@H](Cc4ccccc4)NC(=O)[C@H](CC(=O)O)NC(=O)CNC(=O)[C@H](CCCN=C(N)N)NC3=O)O[C@@H](CN)[C@H]2O1`, the growth in assay [1] was -8.32% (active); in assay [2], 2.76% (active); in assay [3], -20.6% (active); in assay [4], -9.73% (active); in assay [5], -85.9% (active); in [6] it was -37.1% (active). Also, the growth in assay [7] is -73.5% (active); in [8] it was -31.9% (active); in assay [9] it was -28% (active); in [10], -0.783% (active).

As for `O=[N+]([O-])c1ccc(N/N=C(\C(=N/Nc2ccc([N+](=O)[O-])cc2[N+](=O)[O-])c2ccccc2)c2ccccc2)c([N+](=O)[O-])c1`, the growth was 86.4% in [1]; 97.3% in assay [2]; 65.6% in assay [3]; 94.2% in assay [4]; 111% in assay [5]; 82.6% in assay [6]. The growth in [7] was 94.6%; in [8], 89.2%; in assay [9], 95.2%; in [10], 100%.

The record behind these values is PubChem BioAssay (NCI).
